Growth data for eight molecules are collected here from PubChem BioAssay (NCI).

Test systems include SK-MEL-2 melanoma; EKVX NSCLC; SN12C renal; UO-31 renal; TK-10 renal; ACHN renal; CAKI-1 renal; CCRF-CEM leukemia; MOLT-4 leukemia; SR leukemia; RPMI-8226 leukemia; OVCAR-8 ovarian; OVCAR-5 ovarian; OVCAR-4 ovarian; SK-OV-3 ovarian; IGROV1 ovarian; OVCAR-3 ovarian; HS 578T breast; NCI/ADR-RES ovarian; A498 renal.
Test in all cases: NCI-60 one-dose screen, 48 h (100 = growth as untreated, 0 = no growth, -100 = all killed)
Details in all cases: 10 µM unless noted

Molecules are shown by their SMILES. This is part of a sample that, as a whole, favours compounds with a hit. Of some 83,000 tested, about 20% had one in any assay.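 The test compound was applied at a single concentration to cells in 96-well plates for 48 hours, and percent growth was recorded.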 Unmarked numbers belong to inactive results. The source made the active and inactive calls. The calls were made as follows: active = growth percent below 10; inactive = the rest.

On to `Nc1n[nH]c2ccc([C@@H]3Nc4cc5c(cc4[C@H]4C6CCC(C6)[C@@H]34)C(=O)NC5)cc12` (some centres not stated), for which the growth with SK-MEL-2 melanoma was 48.8%; in the experiment with EKVX NSCLC, 48.9%; in the experiment on SN12C renal, 38.4%; in the experiment on UO-31 renal, 54.9%; in the experiment with TK-10 renal, 89.3%; in the experiment with ACHN renal, 34.4%. The growth is 40.5% in the experiment with CAKI-1 renal; 10.5% in the experiment on CCRF-CEM leukemia; 14.7% in the experiment with MOLT-4 leukemia; 8.36% (active) in the experiment with SR leukemia; 34.6% in the experiment with RPMI-8226 leukemia; 21.5% in the experiment on OVCAR-8 ovarian. Also, the growth was 33.1% in the experiment on OVCAR-5 ovarian; 30.7% in the experiment on OVCAR-4 ovarian; 42.1% in the experiment on SK-OV-3 ovarian; 12.6% in the experiment on IGROV1 ovarian; -3.29% (active) in the experiment with OVCAR-3 ovarian; 24.5% with HS 578T breast. Besides, the growth in the experiment with NCI/ADR-RES ovarian was 69%.
For `CN(C)CCN1C(=O)c2cccc3c(N)ccc(c23)C1=O`, the growth in the experiment with SK-MEL-2 melanoma was 19.6%; in the experiment on EKVX NSCLC, 30.5%; in the experiment on SN12C renal, 33.6%; in the experiment with UO-31 renal, 26.8%; with TK-10 renal, 58.9%; in the experiment on ACHN renal it was 12.8%. Moreover, the growth in the experiment on CAKI-1 renal was -7.49% (active); with CCRF-CEM leukemia, 10.5%; in the experiment on MOLT-4 leukemia, 1.9% (active); with SR leukemia it was -19.2% (active); with RPMI-8226 leukemia, 4.13% (active); with OVCAR-8 ovarian, 18.1%. For the same molecule, the growth was 36.5% in the experiment with OVCAR-5 ovarian; 41.6% in the experiment with OVCAR-4 ovarian; 32.2% in the experiment on SK-OV-3 ovarian; 27.6% in the experiment with IGROV1 ovarian; 21.8% in the experiment with OVCAR-3 ovarian; 56.8% with HS 578T breast. Moreover, in the experiment with NCI/ADR-RES ovarian, the growth was 40%.
Take `CCOC(=O)c1c(C)oc2ncnc(N3CCN(C(=O)COc4ccc(SC)cc4)CC3)c12`: the growth in the experiment on SK-MEL-2 melanoma is 95.4%; in the experiment with EKVX NSCLC it was 88.1%; with SN12C renal, 94.9%; in the experiment with UO-31 renal, 74.4%; in the experiment on TK-10 renal, 103%; in the experiment with ACHN renal, 93.5%. Moreover, the growth in the experiment with CAKI-1 renal was 82.7%; with CCRF-CEM leukemia, 91.5%; in the experiment with MOLT-4 leukemia, 88.6%; with SR leukemia, 84.3%; with RPMI-8226 leukemia, 81.6%; in the experiment with OVCAR-8 ovarian it was 87.6%. For the same molecule, the growth in the experiment with OVCAR-5 ovarian is 98.2%; with OVCAR-4 ovarian, 75%; with SK-OV-3 ovarian, 86.1%; with IGROV1 ovarian, 90.4%; with OVCAR-3 ovarian, 100%; in the experiment on HS 578T breast it was 81.7%. Moreover, the growth in the experiment with NCI/ADR-RES ovarian was 85.7%.
Turning to `Nc1ccc(-c2cc3c(Nc4ccc(Oc5cccc(C(F)(F)F)c5)c(Cl)c4)ncnc3s2)cc1`, the growth is 88.1% with SK-MEL-2 melanoma; 54.8% with EKVX NSCLC; 57.3% in the experiment with SN12C renal; 47.3% in the experiment with UO-31 renal; 90.3% in the experiment on TK-10 renal; 60.5% in the experiment on ACHN renal. In addition, the growth in the experiment on CAKI-1 renal is 60.3%; with CCRF-CEM leukemia, 48.9%; in the experiment with MOLT-4 leukemia, 48.2%; with SR leukemia, 50.4%; in the experiment with RPMI-8226 leukemia it was 53.1%; in the experiment with OVCAR-8 ovarian, 73.3%. In addition, the growth with OVCAR-5 ovarian was 93.4%; in the experiment on OVCAR-4 ovarian, 77.8%; in the experiment with SK-OV-3 ovarian it was 83%; in the experiment with IGROV1 ovarian, 59.9%; in the experiment with OVCAR-3 ovarian it was 56.6%; with HS 578T breast, 83.1%. Also, in the experiment on NCI/ADR-RES ovarian, the growth is 69.7%.
Regarding `COc1cc(/C=C/C(=O)Nc2cccnc2Nc2ccc(F)cc2)cc(OC)c1OC`, the growth with SK-MEL-2 melanoma is 68.4%; in the experiment with EKVX NSCLC it was 92.5%; in the experiment on SN12C renal it was 109%; with UO-31 renal, 89.2%; in the experiment on TK-10 renal it was 103%; with ACHN renal, 102%. Besides, the growth was 88.6% in the experiment on CAKI-1 renal; 85% with CCRF-CEM leukemia; 87.5% with MOLT-4 leukemia; 82.5% in the experiment with SR leukemia; 69.1% in the experiment with RPMI-8226 leukemia; 81.7% with OVCAR-8 ovarian. Besides, the growth with OVCAR-5 ovarian is 105%; with OVCAR-4 ovarian, 93%; in the experiment with SK-OV-3 ovarian it was 107%; with IGROV1 ovarian it was 139%; with OVCAR-3 ovarian, 113%; with HS 578T breast it was 99.4%. Also, the growth with NCI/ADR-RES ovarian was 101%.
`Cc1cc2nc(NC(=O)CN3CCN(CCN4C(=O)c5cccc6cccc(c56)C4=O)CC3)sc2cc1C`: the growth with SK-MEL-2 melanoma was 107%; in the experiment on EKVX NSCLC, 82.1%; with SN12C renal it was 72.9%; in the experiment with UO-31 renal, 68%; in the experiment on TK-10 renal it was 95%; in the experiment on ACHN renal it was 85.1%. Moreover, the growth with CAKI-1 renal was 88%; in the experiment on CCRF-CEM leukemia, 71.5%; in the experiment with MOLT-4 leukemia, 45%; in the experiment on SR leukemia, 35.3%; with RPMI-8226 leukemia, 57.8%; in the experiment on OVCAR-8 ovarian, 79.7%. Further, the growth with OVCAR-5 ovarian is 93.6%; in the experiment on OVCAR-4 ovarian, 84.3%; in the experiment with SK-OV-3 ovarian it was 102%; in the experiment with IGROV1 ovarian, 77.6%; with OVCAR-3 ovarian, 101%; with HS 578T breast, 92%. Further, in the experiment on NCI/ADR-RES ovarian, the growth was 79%.
Regarding `O=[N+]([O-])c1ccc2c(c1)Cc1cc(F)ccc1-2`, the growth in the experiment with SK-MEL-2 melanoma was 126%; in the experiment on EKVX NSCLC, 68.7%; in the experiment on SN12C renal, 99%; in the experiment on UO-31 renal it was 88.8%; with TK-10 renal, 96.8%; in the experiment with ACHN renal it was 103%. Also, the growth with CAKI-1 renal is 96.4%; with CCRF-CEM leukemia it was 81.9%; in the experiment on MOLT-4 leukemia, 94.1%; in the experiment on SR leukemia it was 103%; with RPMI-8226 leukemia, 89.3%; with OVCAR-8 ovarian, 103%. The growth in the experiment on OVCAR-5 ovarian was 96.6%; in the experiment with OVCAR-4 ovarian, 91.7%; in the experiment with SK-OV-3 ovarian, 99.1%; in the experiment with IGROV1 ovarian it was 105%; with OVCAR-3 ovarian it was 113%; in the experiment with HS 578T breast it was 95.6%. Moreover, the growth in the experiment on NCI/ADR-RES ovarian was 106%.
For the molecule `CC[N+](CC)=c1sc2c(s1)C(c1ccc(Cl)cc1)Oc1ccc(Cl)cc1-2` (configuration not stated), the growth with SK-MEL-2 melanoma is -31.3% (active); in the experiment with EKVX NSCLC it was 16.4%; in the experiment with SN12C renal, 5.19% (active); with UO-31 renal, 70.5%; in the experiment with TK-10 renal, 44%; with ACHN renal, 88.5%. In addition, the growth with A498 renal was 28.6%; in the experiment on CCRF-CEM leukemia, -17% (active); in the experiment on MOLT-4 leukemia, -10.1% (active); in the experiment with SR leukemia, 14.8%; with RPMI-8226 leukemia, -31.4% (active); with OVCAR-8 ovarian it was 10.7%. The growth was 15.1% in the experiment on OVCAR-5 ovarian; 9.29% (active) with OVCAR-4 ovarian; -6.15% (active) with SK-OV-3 ovarian; 9.22% (active) with IGROV1 ovarian; 1.97% (active) with OVCAR-3 ovarian; 18.3% in the experiment on HS 578T breast. Moreover, in the experiment with NCI/ADR-RES ovarian, the growth is 88.9%.
